HT1080 IDH1KD tx – qHTS for induction of synthetic lethality in tumor cells producing 2HG: qHTS for the HT-1080-IDH1KD cell line; HT-1080 IDH1 knockdown viability, ATP luminescence, 48 h; Potency, µM (top dose mostly 46.1 µM), inactives show top-dose activity, negative = toxicity, actives largely listed as cytotoxic; 360,000 compounds, 2% hits; AID 686971, 2013;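 note: 0% = DMSO wells and -100% = cell-free medium wells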
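In this qHTS, HT-1080 cells depleted of IDH1 are exposed for 48 h at 37 °C to compound titrations. Toxicity is scored from CellTiter-Glo luminescence, with DMSO as full viability and medium alone as none.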
KB-V1 cytotox – qHTS assay for MDR1-selective chemotherapeutics: Primary screen using the drug-selected MDR subline cells KB-V1 | KB-V1 MDR cells viability, CellTiter-Glo, 72 h | Potency, µM (titrated, usually from 46.1 µM), actives largely listed as cytotoxic | 400,000 compounds, 3.4% hits | AID 1347076, 2019; note: % is set by controls: 0 for no effect and ±100 for the full control effect; nearly all actives have a fitted effect of over 60% in size
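KB-V1, DMEM (no phenol red) + 10% FBS; cpd pin-transferred, titration series; 72 h, 37 degrees C; CellTiter-Glo, luminescence. Data normalized, curve-fit.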
HT1080NT lethal – qHTS for induction of synthetic lethality in tumor cells producing 2HG: qHTS for the HT-1080-NT fibrosarcoma cell line; HT-1080-NT fibrosarcoma viability, CellTiter-Glo ATP luminescence, 48 h; Potency, µM (series often up to 46.1 µM), for the others: top-dose activity, negative = less viability, usual class: cytotoxic; 360,000 compounds, 1.6% hits;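 note: NT is the 2HG producing partner of a matched IDH1 knockdown line; 0% = DMSO-treated cells and -100% = media-only wells without cells; nearly all actives have a fitted effect of over 55% in size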
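Viability of the 2HG-overproducing fibrosarcoma line after 48 hours of compound exposure at 37 degrees C was determined by luminescence with CellTiter-Glo, and concentration-effect curves were then fitted and categorized.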
KB-3-1 tox – qHTS assay for MDR1-selective chemotherapeutics: Primary screen using the parental adenocarcinoma cell KB-3-1 | KB-3-1 viability, CellTiter-Glo ATP luminescence, 72 h | Potency, µM (series often up to 46.1 µM), usual class: cytotoxic | 400,000 compounds, 1.4% hits; note: % is set by controls: 0 for no effect and ±100 for the full control effect; nearly all actives have a fitted effect of over 60% in size
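KB-3-1 cells, DMEM (no phenol red) + 10% FBS; compound by pin transfer, 72 h, 37 °C. Readout: CellTiter-Glo luminescence after 10 min. Data normalized, curve-fitted.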
MCF10A rerep – A quantitative high throughput screen for small molecules that induce DNA re-replication in MCF 10a normal breast cells; MCF 10A DNA re-replication, Hoechst nuclear intensity, 48 h; Potency, µM (series often up to 46.1 µM), without a hit: at the top dose activity, positive = re-replication, most hits filed as activators; 350,000 compounds, 2.9% hits; AID 624296, 2012; note: % of control where 0% means no effect; nearly all actives have a fitted effect of over 50% in size
SW480 rerep – A quantitative high throughput screen for small molecules that induce DNA re-replication in SW480 colon adenocarcinoma cells. SW480 DNA re-replication, Hoechst DNA content imaging, 48 h. Potency, µM (doses to about 46.1 µM), inactives show at the highest dose re-replication activation, hits mostly activators. 340,000 compounds, 1.8% hits. AID 624297, 2012; note: % of control where 0% means no effect; nearly all actives have a fitted effect of over 55% in size
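Image-based read-out: total Hoechst fluorescence of nuclei (405 nm excitation, 500-530 nm emission), with hits raising the fraction of high-intensity nuclei. SW480 colon cells incubated 48 hr with compounds at 37 C.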
An asterisk follows results filed as active; i = inactive; ? = inconclusive; . = not tested or not shown; [ ] = dose if it differs, or a comment. A selection: hits, their analogues and other compounds. The true share with any hit is near 7.9%. Calls come from the whole dose curve; as a rule, active = well fitted curve in the direction sought with a large enough effect; inconclusive = small, poorly fitted or top-dose-only effect, or another doubt; inactive = no such curve, though single readings can be large; an effect the other way counts as inactive or inconclusive. Potency is the fitted concentration of half-maximal effect.

SMILES	HT1080 IDH1KD tx	KB-V1 cytotox	HT1080NT lethal	KB-3-1 tox	MCF10A rerep	SW480 rerep
CC1=NN(c2nc(C)cc(C)n2)C(=O)C1CCC(C)C (stereo not given)	10µM*	i	7.94µM*	i	-2.4%	?
CCOC(=O)c1sc2nc(C3CC3)cc(-c3ccc(OC)cc3)c2c1N	6.3%	i	15.2%	i	3.66µM*	6.51µM*
COc1ccc(C(=O)NC(=S)NNC(=O)c2ccc(C)cc2)cc1	?	i	?	?	9.1%	-0.5%
O=C1N(CN2CCOCC2)c2ccccc2C12OCC(CCl)O2 (stereo not given)	7.2%	i	2.2%	i	-0.9%	-17.4%
CC(C)(C)n1nnnc1CN(Cc1ccc(F)cc1)Cc1ccco1	-3.9%	20.6µM*	-2.7%	?	22.2%	6.8%
CCOC(=O)[C@@H](CCc1ccccc1)N[C@H](C)C(=O)N1[C@H](C(=O)O)C[C@@H]2CCC[C@@H]21	-3.7%	?	21.5%	i	12.3%	-39.8%
COc1cccc(C(=O)N2CCN(c3ccc(N4CCOCC4)nn3)CC2)c1	-5.8%	i	-5.8%	i	-1.1%	-4.8%
CC(=O)Nc1cccc(NC(=O)c2cc(-c3cccnc3)nc3ccc(Br)cc23)c1	?	i	?	i	11.6µM*	?
O=C/C(=C\Nc1ccccn1)c1nc2ccccc2o1	?	i	-23.3%[9.24 µM]	i	20.6µM*	?
O=S1(=O)CCN2N=C(C34CC5CC(CC(C5)C3)C4)SC2=N1	2.2%	i	-0.6%	i	?	-3.3%
O=C(CCNS(=O)(=O)c1ccc(OC(F)(F)F)cc1)N1CCN(C/C=C/c2ccccc2)CC1	-11.1%	6.51µM*	-1.9%	?	?	2.0%
CCCCCCCCOC(=O)c1c(CSC(=N)N)n(C)c2cc(Br)c(OC(C)=O)cc12	?	?	?	i	3.26µM*	?
O=C(NCCc1ccccc1)c1ccc(CS(=O)(=O)Cc2ccc(F)cc2)o1	-3.5%	?	-5.9%	i	-2.5%	-18.7%
CC(=O)Nc1ccc(C2CC(c3ccc(Cl)cc3)=NN2c2ccccc2)cc1 (stereo not given)	-28.9%	i	?	i	168.6%	1.46µM*
CC(C)OC(=O)c1cc(Cl)c(=O)n(Cc2ccc(Cl)cc2Cl)c1	0.0%	i	-16.7%	i	22.5%	9.3%
CC1Cc2ccccc2N1Cc1nc2scc(-c3cccs3)c2c(=O)[nH]1 (stereo not given)	6.6%	i	2.0%	i	7.1%	1.3%
Cc1ccc(N2CC(C(=O)Nc3cc(C)ccc3F)CC2=O)cc1 (stereo not given)	-3.6%	i	-2.5%	i	1.1%	-3.8%
CCOc1ccc(N2C(=O)S/C(=C\c3ccc(O)c(OC)c3)C2=O)cc1	1.5%	i	-5.0%	i	0.4%	?
N#Cc1c(NC(=O)/C=C/c2ccco2)sc2c1CCCC2	?	1.03µM*	0.581µM*	0.411µM*	?	?
Cn1c(C(=O)OC(C(=O)NC2CCCCC2)c2cccnc2)cc2sccc21 (stereo not given)	0.7%	i	-10.1%	i	0.6%	2.5%
Cc1c(C(=O)NCc2ccc(Cl)cc2)sc2nc3n(c(=O)c12)CCCCC3	.	?	.	i	.	.
CCCCN(CC)CCCNC(=O)c1ccc(CS(=O)(=O)c2c(Cl)cccc2Cl)o1	-8.6%	i	-0.4%	i	3.0%	1.2%
COc1ccc(NS(=O)(=O)c2cccc3cccnc23)cc1Cl	-20.1%	i	-11.1%	i	-0.3%	14.1%
CC1=Nc2cc(C(=O)NC3CCCC3)ccc2Sc2ccc(Cl)cc21	.	3.66µM*	.	3.26µM*	.	.
COc1ccc(C(=O)N=C2CCC(C#N)=C3c4cc(OC)c(OC)cc4CCN23)cc1	-0.1%	11.6µM*	-2.1%	?	?	6.0%
SMILES	HT1080 IDH1KD tx	KB-V1 cytotox	HT1080NT lethal	KB-3-1 tox	MCF10A rerep	SW480 rerep
O=C(COc1ccc(Oc2ccccc2)cc1)NCc1cn2ccccc2n1	3.26µM*	?	2.59µM*	14.6µM*	14.6µM*	?
CC(=O)c1sc(NC(=O)CCS(=O)(=O)c2ccc(Cl)cc2)nc1C	-0.1%	i	2.7%	i	7.31µM*	?
CN(Cc1ccccc1)C(=O)c1[nH]cnc1C(=O)NCCCCCNC(=O)OC(C)(C)C	-1.0%	i	-2.9%	i	0.9%	2.6%
COc1ccc(C(=O)Oc2ccc(C(C)=O)cc2)c(OC)c1	2.3%[9.24 µM]	i	12.7%	i	1.0%	-6.3%
CC(=O)c1cccc(Nc2cc(C)nc3ccc(C)cc23)c1	?	?	18.4µM*	?	-31.5%	2.8%[9.22 µM]
COc1cc(OC)cc(C(=O)Nc2nnc(NC(=S)Nc3ccccc3)s2)c1	-15.2%	i	-8.5%	i	10.3µM*	9.1%
CCOc1ncccc1C(=O)Nc1ccc(Cl)cc1	1.6%	?	-5.3%	i	?	10.7%
O=C(CN1CCN(S(=O)(=O)c2ccc(Br)s2)CC1)NC1CCCCC1	2.5%	10.3µM*	5.2%	i	-1.3%	-2.0%
CCCCn1c(=O)[nH]c(=O)c2c1nc(-c1ccc(OCC)cc1)n2CC	7.3%	i	-0.6%	i	15.1%	-6.2%
O=C(NCc1ccc(Cl)cc1)N1CCN(Cc2ccccc2)CC1	?	16.4µM*	-20.3%	?	9.3%	19.5%
O=C(NCCc1ccccc1F)C1CC(=O)N(c2cccc(C(F)(F)F)c2)C1 (stereo not given)	7.9%	13µM*	1.7%	i	5.5%	-1.2%
CCCCNC(=O)C1(C)CCN1C(=O)c1cc(F)ccc1C (stereo not given)	15.6%	i	23.2%	i	.	.
O=C(Nc1nc2c(F)cccc2s1)c1ccco1	-0.1%	i	-3.9%	?	3.0%	7.7%
COc1cc(C2c3cc4c(cc3C3OC(=O)C2C3CO)OCO4)cc(OC)c1OC (stereo not given)	0.0164µM*	0.206µM*	0.0103µM*	?	.	.
